Experiment [1] is described as follows: qHTS assay to identify small molecule antagonists of the estrogen receptor beta (ER-beta) signaling pathway - cell viability counter screen (AID 1259382).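 Further: HEK293T cells carrying ER-beta-UAS-bla reporter stimulated with estradiol; series mostly up to about 92 µM; nearly all actives have a fitted effect of over 55% in size.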 A digest of the protocol:
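ER-beta-UAS-bla HEK293T cells (2,000/well, 2% charcoal-stripped FBS) were pre-incubated 6 hr at 37C, then given compound plus 1nM final 17-beta-estradiol for 16 hr. Viability was read in the same wells by CellTiter-Glo luminescence after 30 min at room temperature.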

For experiment [2], the target named is Estrogen receptor (Homo sapiens) (UniProt P03372). The experiment in a line: qHTS assay to identify small molecule agonists of the estrogen receptor alpha (ER-alpha) signaling pathway in the presence of an antagonist (AID 1259383; calls by dose curve; further: nearly all actives have a fitted effect of over 15% in size; further: potency means the concentration at half of the fitted maximal effect; on activation: top concentration of the series differs between compounds). A digest of the protocol: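 VM7Luc4E2 cells (endogenous full-length ER-alpha, 4×ERE-luciferase) were precultured 5 days in phenol red-free medium with 10% charcoal-stripped FBS, given 10.0nM ICI-182,780 (final), then treated with compounds at 15 concentrations for 22hr at 37C; luminescence read with ONE-Glo.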
In general terms: Quantitative high-throughput screening tests each substance at several concentrations.

A short description of experiment [3]: qHTS assay to identify small molecule agonists or antagonists of the thyroid stimulating hormone receptor (TSHR) signaling pathway - wild type cell line counter screen (AID 1259384; calls by dose curve). In short, it runs like this: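 Counter screen in untransfected Hek293: compounds (15-point titration, triplicate) plus phosphodiesterase inhibitor Ro20-1724 added after 18 h plating; 30 min RT. Intracellular cAMP via competitive d2/cryptate immunoassay, 1 h incubation.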

Experiment [4] in a line: qHTS assay to identify small molecule agonists of the estrogen receptor alpha (ER-alpha) signaling pathway in the presence of an antagonist - cell viability counter screen (AID 1259386).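 Further: series mostly up to about 92 µM; cells exposed to compounds for 22 h at 37 °C before the viability read; nearly all actives have a fitted effect of over 30% in size.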 In short, it runs like this:
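VM7Luc4E2 cells (endogenous full-length ER-alpha, 4×ERE-luciferase) were held 5 days in phenol red-free medium with 10% charcoal-stripped FBS, plated, then given 10.0nM ICI-182,780 and compounds at 15 concentrations for 22hr at 37C; viability read by CellTiter-Fluor fluorescence.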

For experiment [5], the target named is Progesterone receptor (Homo sapiens) (UniProt P06401). In words: qHTS assay to identify small molecule antagonists of the progesterone receptor (PR) signaling pathway (AID 1346795; active means well fitted inhibition curve with a large enough effect in the signal ratio in the repeat runs, not every such curve was filed as active; the % refers to the signal ratio). In short, it runs like this: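 In HEK293T cells bearing the PR-UAS-bla reporter, compound effects on promegestone-driven (1 nM) beta-lactamase expression are assessed after 16 hr using a fluorescent FRET substrate incubated 2 hr at room temperature.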

The nature of experiment [6]: qHTS assay to identify small molecule antagonists of the progesterone receptor (PR) signaling pathway - cell viability counter screen (AID 1346798). Further: series mostly up to about 92 µM; nearly all actives have a fitted effect of over 50% in size. A digest of the protocol: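 Following a 4 hr attachment, PR-UAS-bla HEK293T cells in charcoal-stripped FBS medium were exposed to compounds with R5020 for 16 hr; CellTiter-Glo was added and luminescence read after 30 min at room temperature.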

Experiment [7] in a line: qHTS assay to identify small molecule agonists of the progesterone receptor (PR) signaling pathway - cell viability counter screen (AID 1346799; calls by dose curve; further: nearly all actives have a fitted effect of over 45% in size). A digest of the protocol:
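Here, 3,000 PR-UAS-bla HEK293T cells per well were treated with compounds for 16 hr after a 6 hr preincubation at 37C and 5% CO2; cell viability is the CellTiter-Glo luminescence signal.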

Experiment [8] in a line: qHTS assay to identify small molecule antagonists of the TGF-beta/Smad signaling pathway - cell viability counter screen (AID 1346824). Further: nearly all actives have a fitted effect of over 50% in size. In short, it runs like this:
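Cytotoxicity counter-screen run in the same wells as the beta-lactamase Smad reporter read: CellTiter-Glo luminescence after 30 min at room temperature. HEK 293T SBE-bla cells had 5 hr compound exposure at 37 C with TGF-beta1 (0.25 ng/mL stock).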

Experiment [9] deals with Thyrotropin receptor (Homo sapiens) (UniProt P16473). The experiment in a line: qHTS assay to identify small molecule antagonists of the thyroid stimulating hormone receptor (TSHR) signaling pathway (AID 1259385; calls by dose curve; further: nearly all actives have a fitted effect of over 20% in size). In short, it runs like this:
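Antagonist mode: compound-treated TSHR-expressing HEK293 cells were stimulated with 1.5 ng/mL TSH (final) in presence of Ro20-1724 for 30 min at RT. HTRF cAMP detection after 1 h; each compound tested at 15 concentrations, triplicate.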

Experiment [10] deals with Progesterone receptor (Homo sapiens) (UniProt P06401). The experiment in a line: qHTS assay to identify small molecule agonists of the progesterone receptor (PR) signaling pathway (AID 1346784; calls by dose curve; further: nearly all actives have a fitted effect of over 30% in size). In short, it runs like this:
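Compounds were tested for PR agonism in HEK 293T cells bearing a beta-lactamase gene under UAS control. Treatment lasted 16 hr at 37C; signal came from fluorescence of a FRET substrate.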

Unmarked numbers belong to inactive results. Inconclusive results are not listed. The source made the active and inactive calls. Unless noted, the call rests on the fitted dose curve; in most records, active means well fitted curve in the direction sought with a large enough effect in the repeat runs; inconclusive means weak or mixed curves; inactive means no such curve, though single readings can be large; an effect the other way counts as inactive or inconclusive.
On the % scale 0 is the no-effect control and ±100 the full control effect.

Sequence of Thyrotropin receptor (Homo sapiens) (P16473 whole entry, looked up): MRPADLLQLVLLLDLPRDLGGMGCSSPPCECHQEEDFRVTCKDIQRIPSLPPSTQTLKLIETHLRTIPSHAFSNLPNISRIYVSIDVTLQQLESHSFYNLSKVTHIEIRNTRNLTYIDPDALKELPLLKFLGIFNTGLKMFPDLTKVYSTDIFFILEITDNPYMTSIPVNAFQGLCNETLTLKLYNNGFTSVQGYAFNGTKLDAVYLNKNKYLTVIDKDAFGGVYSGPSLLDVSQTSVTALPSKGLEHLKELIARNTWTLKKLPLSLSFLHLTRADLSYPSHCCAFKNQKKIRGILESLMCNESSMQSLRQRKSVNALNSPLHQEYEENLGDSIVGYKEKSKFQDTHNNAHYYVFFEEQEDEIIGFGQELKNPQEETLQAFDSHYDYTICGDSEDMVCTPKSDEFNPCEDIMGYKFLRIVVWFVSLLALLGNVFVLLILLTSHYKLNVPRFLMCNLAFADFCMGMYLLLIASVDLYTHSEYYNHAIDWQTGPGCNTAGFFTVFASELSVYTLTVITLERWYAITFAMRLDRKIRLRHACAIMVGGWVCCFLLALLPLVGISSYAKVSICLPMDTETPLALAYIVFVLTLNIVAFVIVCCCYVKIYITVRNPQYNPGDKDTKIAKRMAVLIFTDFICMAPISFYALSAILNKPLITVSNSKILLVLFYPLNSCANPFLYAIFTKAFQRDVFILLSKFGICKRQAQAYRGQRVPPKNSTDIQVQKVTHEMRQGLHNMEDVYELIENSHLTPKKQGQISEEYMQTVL
Sequence of Estrogen receptor (Homo sapiens) (P03372 whole entry, looked up): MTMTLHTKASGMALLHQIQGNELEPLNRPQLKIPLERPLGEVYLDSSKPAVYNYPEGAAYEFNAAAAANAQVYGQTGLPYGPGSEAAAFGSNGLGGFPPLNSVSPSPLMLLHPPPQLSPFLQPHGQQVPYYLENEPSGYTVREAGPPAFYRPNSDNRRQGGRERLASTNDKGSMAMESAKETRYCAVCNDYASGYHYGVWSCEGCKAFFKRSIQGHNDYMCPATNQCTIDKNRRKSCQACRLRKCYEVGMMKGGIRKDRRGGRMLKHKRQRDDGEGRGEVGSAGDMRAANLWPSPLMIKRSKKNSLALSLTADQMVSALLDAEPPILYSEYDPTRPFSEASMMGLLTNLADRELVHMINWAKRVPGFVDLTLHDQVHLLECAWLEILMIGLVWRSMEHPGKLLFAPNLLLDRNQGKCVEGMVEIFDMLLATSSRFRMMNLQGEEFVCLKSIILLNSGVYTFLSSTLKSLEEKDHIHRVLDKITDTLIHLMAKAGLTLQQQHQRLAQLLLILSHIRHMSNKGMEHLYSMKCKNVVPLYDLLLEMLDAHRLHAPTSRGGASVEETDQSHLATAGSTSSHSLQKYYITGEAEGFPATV
Sequence of Progesterone receptor (Homo sapiens) (P06401 whole entry, looked up): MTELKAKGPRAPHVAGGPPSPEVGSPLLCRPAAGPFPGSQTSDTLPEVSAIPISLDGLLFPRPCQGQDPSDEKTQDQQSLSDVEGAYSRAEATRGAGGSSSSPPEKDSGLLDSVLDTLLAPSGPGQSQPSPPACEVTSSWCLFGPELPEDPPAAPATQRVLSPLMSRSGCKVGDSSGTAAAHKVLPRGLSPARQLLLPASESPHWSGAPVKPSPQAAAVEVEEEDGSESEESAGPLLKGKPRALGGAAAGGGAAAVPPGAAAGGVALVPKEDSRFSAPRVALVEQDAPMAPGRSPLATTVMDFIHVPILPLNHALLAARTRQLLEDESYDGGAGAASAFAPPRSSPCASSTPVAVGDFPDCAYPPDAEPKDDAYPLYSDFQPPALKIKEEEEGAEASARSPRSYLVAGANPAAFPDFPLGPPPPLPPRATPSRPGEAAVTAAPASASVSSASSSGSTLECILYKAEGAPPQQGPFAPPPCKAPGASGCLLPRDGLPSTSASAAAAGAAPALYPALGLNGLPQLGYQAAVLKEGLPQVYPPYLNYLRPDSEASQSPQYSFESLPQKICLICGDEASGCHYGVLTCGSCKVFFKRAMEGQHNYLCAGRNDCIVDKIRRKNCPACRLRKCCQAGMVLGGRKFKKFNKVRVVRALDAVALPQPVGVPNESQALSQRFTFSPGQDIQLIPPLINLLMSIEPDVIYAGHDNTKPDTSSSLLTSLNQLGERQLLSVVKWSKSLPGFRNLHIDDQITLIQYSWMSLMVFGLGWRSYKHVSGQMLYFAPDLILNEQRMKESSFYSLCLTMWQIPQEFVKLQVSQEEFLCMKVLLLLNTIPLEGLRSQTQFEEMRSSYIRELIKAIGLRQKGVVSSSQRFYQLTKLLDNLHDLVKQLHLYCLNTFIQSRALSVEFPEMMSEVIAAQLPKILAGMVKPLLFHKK

`CCCCCCCCCCCCCCC(=O)NC(CO)CCCCCCCCCCCCCC` (configuration not stated): the compound was classed as inactive in experiment [1], in experiment [3], in [4], in experiment [6], in experiment [7] and in experiment [8]. Besides, the Potency entry in experiment [2] and in [5] was “inactive” throughout.

Take `O=C(CN1CCNCC1)NC1CCCCC1`: the compound was classed as inactive in experiment [1], in [9], in experiment [4], in experiment [6], in experiment [7] and in experiment [8]. For the same compound, the Potency entry in experiment [2], in experiment [10] and in experiment [5] was “inactive” each time.

Consider `CCCCCCCCCCOC(C)=O`, for which the call in [1], in experiment [9], in experiment [4], in experiment [6], in [7] and in [8] was inactive. In addition, the Potency result in [2], in experiment [10] and in experiment [5] was “inactive” each time.

With `Cc1ccc2c(c1)C(=O)c1ccccc1C2=O`, the compound was called inactive in experiment [1], in experiment [9], in experiment [4] and in experiment [8]. Besides, the Potency in experiment [2] is 3.84 µM (active). In addition, the Potency entry in experiment [10] and in experiment [5] was “inactive” throughout.

`CC1OCCC1=O` (configuration not stated): the compound was classed as inactive in [1], in [3], in experiment [9], in experiment [4], in [6] and in experiment [7]. Further, the call in experiment [8] was inactive. The Potency entry in experiment [2] and in experiment [5] was “inactive” in each case.

As to `CSc1cnccn1`, the outcome in experiment [1], in experiment [3], in experiment [9], in [4], in experiment [6] and in experiment [7] was inactive. Also, the outcome in [8] was inactive. The Potency result in [2] and in [5] was “inactive” in each case.

Consider `N[C@@H](CSCCCO)C(=O)O`, for which the activity change, negative = cytotoxicity in [1] is 8.62% [at 19 µM]; in [4], -1.24% [at 19 µM]; in experiment [6], -3.41% [at 18.9 µM]; in experiment [7], 4.73% [at 19 µM]. Moreover, in experiment [2], the activation was -1.71% [at 19 µM]. Also, in [3], the cAMP activity change was -1.7% [at 18.9 µM]. Further, the activity change, negative = inhibition was -0.731% [at 19 µM] in [9] and 8.75% [at 18.9 µM] in experiment [5]. For the same compound, in experiment [8], the viability change, negative = cytotoxic was -0.153% [at 15.8 µM].

Take `O=C1CCC(=O)N1Cl`: the result in [1], in experiment [3], in [9], in experiment [4], in [6] and in experiment [8] was inactive. The Potency entry in experiment [2] and in experiment [5] was “inactive” in each case.

Regarding `CCOCCOCC`, the compound was called inactive in experiment [1], in experiment [9], in experiment [4], in [6], in [7] and in [8]. Moreover, the Potency result in experiment [2], in experiment [10] and in experiment [5] was “inactive” each time.

In the case of `CCCCCCC1(C)CCC(=O)O1` (configuration not stated), the compound was called inactive in experiment [1], in experiment [9], in experiment [4], in [6], in [7] and in experiment [8]. Besides, the Potency entry in [2], in experiment [10] and in [5] was “inactive” throughout.

For the compound `CC(C)CO`, the outcome in experiment [1], in experiment [3], in experiment [9], in [4], in experiment [7] and in experiment [8] was inactive. The Potency entry in experiment [2] is “inactive”.

In the case of `CC(C)Cn1cnc2c1c(=O)n(C)c(=O)n2C`, the compound was classed as inactive in experiment [1], in experiment [3], in [9], in experiment [4], in [6] and in experiment [8]. Further, the Potency result in [2] and in experiment [5] was “inactive” each time.

`C=CC(=O)OCC1CCCO1` (configuration not stated): the result in experiment [1], in experiment [3], in [9], in experiment [4], in experiment [6] and in [7] was inactive. The result in experiment [8] was inactive. Further, in experiment [2], the Potency entry was “inactive”.

With `CCCCCc1cccc(=O)o1`, the compound was classed as inactive in experiment [1], in [9], in [4], in experiment [6], in experiment [7] and in [8]. Moreover, the Potency entry in experiment [2], in [10] and in experiment [5] was “inactive” in each case.

In the case of `COc1nc(N)nc2nc[nH]c12`, the result in experiment [1], in experiment [9], in experiment [4], in experiment [6], in experiment [7] and in [8] was inactive. Moreover, the Potency entry in experiment [2], in experiment [10] and in experiment [5] was “inactive” in each case.

With `CCC(C)OC(C)CC` (configuration not stated), the call in experiment [1], in experiment [3], in experiment [9], in experiment [4], in experiment [6] and in experiment [8] was inactive. For the same compound, the Potency entry in [2] is “inactive”.

For the compound `CCO[Si](CC)(OCC)OCC`, the compound was called inactive in [1], in experiment [9], in experiment [4], in [6], in experiment [7] and in experiment [8]. For the same compound, the Potency result in [2], in experiment [10] and in [5] was “inactive” each time.

With `c1ccc(-c2nn[nH]n2)cc1`, the compound was classed as inactive in experiment [1], in experiment [3], in [9], in [4], in [6] and in [7]. Further, in experiment [8], the result was inactive. In addition, the Potency entry in [2] and in experiment [5] was “inactive” each time.

Turning to `CCCCCC(C)O` (configuration not stated), the outcome in experiment [1], in experiment [9], in experiment [4], in [6], in experiment [7] and in [8] was inactive. Also, the Potency result in experiment [2] and in experiment [10] was “inactive” throughout.

Turning to `CCN(CC)CCN`, the outcome in experiment [1], in [3], in [9], in experiment [4], in [6] and in experiment [7] was inactive. Further, the call in experiment [8] was inactive. Also, the Potency result in experiment [2] and in experiment [5] was “inactive” each time.

On to `C=CCCCC`, for which the compound was classed as inactive in [1], in [9], in experiment [4], in experiment [6], in [7] and in experiment [8]. The Potency result in experiment [2], in [10] and in experiment [5] was “inactive” in each case.

`CC(N)CCCC(C)(C)O` (configuration not stated): the call in [1], in [3], in experiment [9], in experiment [4], in [7] and in experiment [8] was inactive. Besides, the Potency result in experiment [10] and in [5] was “inactive” in each case.

Take `O/N=C/C=N/O`: the result in experiment [1], in experiment [3], in experiment [9], in experiment [4], in experiment [6] and in experiment [7] was inactive. Besides, the result in experiment [8] was inactive. For the same compound, the Potency entry in [10] and in experiment [5] was “inactive” throughout.

For the compound `Cn1c(=O)c2c(ncn2CCO)n(C)c1=O`, the result in experiment [1], in experiment [3], in experiment [9], in [4], in experiment [6] and in experiment [7] was inactive. Further, the compound was classed as inactive in experiment [8]. The Potency entry in experiment [10] and in experiment [5] was “inactive” throughout.

As to `C=C(C)[C@@H]1CC=C(C)C(=O)C1`, the outcome in experiment [1], in experiment [3], in experiment [9], in experiment [4], in experiment [6] and in [7] was inactive. The result in experiment [8] was inactive. Besides, the Potency entry in experiment [10] was “inactive”.

In the case of `CCCCCC/C=C/C(=O)OC`, the call in experiment [1], in experiment [3], in [9], in experiment [4], in [6] and in experiment [7] was inactive. Moreover, in experiment [8], the result was inactive. Also, the Potency entry in experiment [10] and in experiment [5] was “inactive” throughout.

With `O=C(O)CONC(=O)c1ccccc1`, the compound was classed as inactive in experiment [1], in experiment [3], in experiment [9], in experiment [4], in [6] and in experiment [7]. The outcome in experiment [8] was inactive. The Potency result in experiment [10] and in experiment [5] was “inactive” in each case.

Consider `c1ccc2cnccc2c1`, for which the result in experiment [1], in [4], in experiment [6], in experiment [7] and in experiment [8] was inactive. The Potency entry in experiment [2] and in [10] was “inactive” in each case.
